Data on five compounds can be found in PubChem BioAssay.

The source made the active and inactive calls. Unless noted, no rule for the calls is given here.

Assay [1] is described as follows: compounds binding Alexa647 anti-His antibody – biochemical, small-molecule microarray, 635 nm fluorescence, artefact control for SMM control protein annotation, primary screen (AID 1128).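 Also: score merges feature fluorescence with signal-to-noise for each printed compound spot.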 As to conditions: higher = more signal.
In assay [2] the test system is Human papillomavirus type 1a E7 protein (residues 1-88). The assay is described as follows: HPV1a E7 small-molecule binders, primary screen, biochemical, small-molecule microarray, residues 1-88, 635 nm (AID 1129). As to conditions: small-molecule microarray binding, fluorescence 635 nm; higher = more signal.
For assay [3], the target named is Focal adhesion kinase 1 (Homo sapiens) (UniProt Q05397). Put plainly: PTK2 protein binding on printed compound slides – biochemical, small-molecule microarray, 635/667 nm fluorescence, BSA, DTT, primary screen (AID 1130).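 Also: composite of spot emission at 667 nm and signal to noise over triplicate slides.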 The conditions noted are these: 635 nm fluorescence, higher = more signal.
Chain of Focal adhesion kinase 1 (Homo sapiens) (Q05397 whole entry, looked up): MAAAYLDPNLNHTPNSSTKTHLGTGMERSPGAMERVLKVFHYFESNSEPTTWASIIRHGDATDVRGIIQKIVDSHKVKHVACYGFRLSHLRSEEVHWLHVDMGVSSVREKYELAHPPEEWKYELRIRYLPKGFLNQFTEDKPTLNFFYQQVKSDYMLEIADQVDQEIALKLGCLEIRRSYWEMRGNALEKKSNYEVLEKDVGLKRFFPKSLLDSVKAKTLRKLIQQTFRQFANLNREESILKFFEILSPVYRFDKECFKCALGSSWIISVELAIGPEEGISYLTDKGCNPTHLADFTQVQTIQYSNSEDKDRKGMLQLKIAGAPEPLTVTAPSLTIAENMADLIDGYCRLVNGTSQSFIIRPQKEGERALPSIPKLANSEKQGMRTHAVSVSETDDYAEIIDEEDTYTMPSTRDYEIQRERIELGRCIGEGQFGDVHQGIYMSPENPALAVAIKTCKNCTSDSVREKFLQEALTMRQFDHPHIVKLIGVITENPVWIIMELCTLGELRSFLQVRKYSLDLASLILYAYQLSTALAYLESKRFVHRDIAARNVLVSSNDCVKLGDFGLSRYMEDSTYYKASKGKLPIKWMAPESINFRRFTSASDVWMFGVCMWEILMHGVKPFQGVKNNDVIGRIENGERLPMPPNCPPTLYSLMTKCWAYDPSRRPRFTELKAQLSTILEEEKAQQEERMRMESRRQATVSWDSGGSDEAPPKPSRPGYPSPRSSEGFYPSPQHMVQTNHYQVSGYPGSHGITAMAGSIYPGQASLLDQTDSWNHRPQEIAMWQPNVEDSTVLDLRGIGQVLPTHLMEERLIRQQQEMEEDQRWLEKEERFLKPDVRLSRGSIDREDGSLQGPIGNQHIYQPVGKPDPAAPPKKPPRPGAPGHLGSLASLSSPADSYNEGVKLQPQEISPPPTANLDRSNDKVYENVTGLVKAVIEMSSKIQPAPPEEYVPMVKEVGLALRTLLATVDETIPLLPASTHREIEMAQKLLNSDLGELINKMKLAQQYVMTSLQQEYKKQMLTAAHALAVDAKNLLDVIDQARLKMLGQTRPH
The subject of assay [4] is Fibrinogen (Alexa647-labelled). The assay is described as follows: Alexa647-fibrinogen binding to printed small molecules – biochemical, small-molecule microarray, 635/667 nm fluorescence, artefact control for SMM control-protein annotation, profiling panel (AID 1131).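 Also: z-score merges 667 nm fluorescence with per-spot signal-to-noise over triplicate slides.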 As to conditions: fibrinogen-A647 binding fluorescence, higher = more signal.
Assay [5] has as its target Follistatin (Homo sapiens) (UniProt P19883). Put plainly: FST protein binding to printed compounds – biochemical, small-molecule microarray, 635/667 nm fluorescence, primary screen (AID 1132). As to conditions: 635 nm fluorescence, higher = more signal.
Assay [6] concerns the target Fibroblast growth factor 2 (Homo sapiens) (UniProt P09038). The assay is described as follows: basic fibroblast growth factor binding to printed compounds – biochemical, small-molecule microarray, 635/667 nm fluorescence, primary screen (AID 1133). As to conditions: FGF2, fluorescence 635/667, higher = more signal.
Assay [7] in a line: JC-1 mitochondrial potential readout, lung cancer cells – cell-based, A549, JC-1 fluorescence, basal, 24 h, 100 nL, profiling panel (AID 1138).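 Also: A549 lung adenocarcinoma cells under basal conditions with no added stimulus; test concentration not given here.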 As to conditions: higher = more signal.
For a further assay, the system named is Lefty1. Put plainly: Lefty1 protein binding to printed compounds – biochemical, small-molecule microarray, 635/667 nm fluorescence, primary screen (AID 1139). The conditions noted are these: fluorescence 635/667, higher = more signal.
Assay [8] has as its system wheat germ agglutinin (Triticum aestivum), Alexa647-labelled. Put plainly: Alexa647-WGA lectin binding to printed small molecules – biochemical, small-molecule microarray, 635/667 nm fluorescence, artefact control for SMM control-protein annotation, profiling panel (AID 1140).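 Also: score merges 667 nm feature emission with signal to noise over triplicate slides.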 The conditions noted are these: WGA-A647 binding, 635 nm fluorescence, higher = more signal.
Assay [9] addresses Luciferin 4-monooxygenase (Photinus pyralis) (UniProt P08659). The assay is described as follows: inhibition of purified Photinus pyralis luciferase – biochemical, luminescence, purified enzyme, 2006 set, primary screen (AID 1141).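 Also: cell-free assay with purified firefly luciferase at 100 ng per well in PBS; test concentration not given here.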 As to conditions: purified firefly luciferase, SteadyGlo luminescence, 30 min; higher = more signal, called active from +8 up or from −8 down.
Assay [10] deals with Wnt5a (protein binding on small-molecule microarray). The assay is described as follows: small molecules binding Wnt5a protein – biophysical, small-molecule microarray, 635/667 nm fluorescence, primary screen (AID 1142).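 Also: fluorescence read at 667 nm with signal to noise per printed feature.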 The conditions noted are these: 635 nm fluorescence, higher = more signal.
Assay [11] in a line: ATP-based viability of Huh7 replicon cells – cell-based, CellTiter-Glo luminescence, basal, 48 h, cytotoxicity control for HCV replication inhibitor project, primary screen (AID 1143).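 Also: Huh7 hepatoma cells carrying a hepatitis C replication reporter with no stimulus; test concentration not given here.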 The conditions noted are these: higher = more signal, called active from +8 up or from −8 down. For orientation: Replicon systems follow genome replication, usually without infectious particles.

Assay [12] is described as follows: Pseudomonas biofilm growth suppression – PAO1 strain, BacTiter-Glo luminescence, LB-PBS, primary screen (AID 1144). As to conditions: P. aeruginosa PAO1 biofilm, 12 h, higher = more signal.
Assay [13] is described as follows: basal CRE-LacZ reporter activity in PC12 – cell-based, unstimulated, primary screen (AID 1145). As to conditions: no forskolin, luminescence, 4.5 h, higher = more signal, called active from +8 up or from −8 down.
A short description of assay [14]: forskolin-driven CRE-LacZ activity in PC12 – cell-based, CRE-LacZ reporter, forskolin-stimulated, primary screen (AID 1146).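 Also: PC12 cells with 6xCRE LacZ reporter stimulated by forskolin 10 µM; beta-galactosidase reporter signal reflecting CREB driven transcription.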 As to conditions: luminescence, 4.5 h, higher = more signal, called active from +8 up or from −8 down.
Assay [15] concerns the target Streptavidin (Streptomyces avidinii) (UniProt P22629). The assay is described as follows: compounds binding control protein streptavidin – biophysical, small-molecule microarray, 635/667 nm fluorescence, artefact control for SMM compound annotation, primary screen (AID 1147).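 Also: signal reflects streptavidin binding to arrayed compounds as a control protein.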 The conditions noted are these: higher = more signal.
Assay [16] is described as follows: probe aInhba binding on compound microarray – biochemical, small-molecule microarray, 635/667 nm fluorescence, primary screen (AID 1148).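 Also: score merges 667nm spot fluorescence with signal-to-noise for antibody binding to printed compounds.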 The conditions noted are these: higher = more signal.
Assay [17] deals with Torsin-1A (Homo sapiens) (UniProt O14656). The assay is described as follows: TOR1A wild-type binding on microarray – cell lysate, small-molecule microarray, lysate, 635/667 nm, primary screen (AID 1149). As to conditions: COS7 hTOR1A-WT lysate, 635 nm fluorescence, higher = more signal.
Chain of Torsin-1A (Homo sapiens) (O14656 whole entry, looked up): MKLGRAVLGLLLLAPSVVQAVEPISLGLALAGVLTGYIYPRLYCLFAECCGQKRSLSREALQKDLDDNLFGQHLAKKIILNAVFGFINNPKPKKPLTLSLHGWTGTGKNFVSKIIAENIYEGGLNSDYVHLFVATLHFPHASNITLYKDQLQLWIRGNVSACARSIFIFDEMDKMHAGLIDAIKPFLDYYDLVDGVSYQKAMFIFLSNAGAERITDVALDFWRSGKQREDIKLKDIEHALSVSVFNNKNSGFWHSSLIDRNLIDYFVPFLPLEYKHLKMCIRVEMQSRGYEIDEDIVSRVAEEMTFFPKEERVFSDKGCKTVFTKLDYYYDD
Assay [18] has the same target. The assay is described as follows: torsin A mutant lysate binding on microarrays – cell lysate, small-molecule microarray, COS7 lysate, 635/667 nm fluorescence, primary screen (AID 1150).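 Also: score pools 667 nm emission and signal to noise measuring lysate protein binding.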 As to conditions: COS7 hTOR1A mutant lysate, 635 nm fluorescence, higher = more signal.
The subject of assay [19] is Sonic hedgehog protein (Shh). The assay is described as follows: Sonic hedgehog microarray binding compounds – biochemical, small-molecule microarray, 635/667 nm fluorescence, primary screen (AID 1151).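 Also: Shh protein binding to compounds spotted on small-molecule microarray slides; score combines spot fluorescence intensity with signal-to-noise across triplicate slides.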 The conditions noted are these: 635 nm fluorescence, higher = more signal.

Chain of Fibroblast growth factor 2 (Homo sapiens) (P09038 whole entry, looked up): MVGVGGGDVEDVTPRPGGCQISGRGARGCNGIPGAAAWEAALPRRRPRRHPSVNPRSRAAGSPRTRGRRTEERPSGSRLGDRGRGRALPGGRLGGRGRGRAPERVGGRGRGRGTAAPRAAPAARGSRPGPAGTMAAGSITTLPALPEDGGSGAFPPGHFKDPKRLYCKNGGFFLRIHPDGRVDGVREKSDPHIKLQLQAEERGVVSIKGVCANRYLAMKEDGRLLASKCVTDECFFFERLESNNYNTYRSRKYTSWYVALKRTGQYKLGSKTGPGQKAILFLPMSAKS
Chain of Luciferin 4-monooxygenase (Photinus pyralis) (P08659 whole entry, looked up): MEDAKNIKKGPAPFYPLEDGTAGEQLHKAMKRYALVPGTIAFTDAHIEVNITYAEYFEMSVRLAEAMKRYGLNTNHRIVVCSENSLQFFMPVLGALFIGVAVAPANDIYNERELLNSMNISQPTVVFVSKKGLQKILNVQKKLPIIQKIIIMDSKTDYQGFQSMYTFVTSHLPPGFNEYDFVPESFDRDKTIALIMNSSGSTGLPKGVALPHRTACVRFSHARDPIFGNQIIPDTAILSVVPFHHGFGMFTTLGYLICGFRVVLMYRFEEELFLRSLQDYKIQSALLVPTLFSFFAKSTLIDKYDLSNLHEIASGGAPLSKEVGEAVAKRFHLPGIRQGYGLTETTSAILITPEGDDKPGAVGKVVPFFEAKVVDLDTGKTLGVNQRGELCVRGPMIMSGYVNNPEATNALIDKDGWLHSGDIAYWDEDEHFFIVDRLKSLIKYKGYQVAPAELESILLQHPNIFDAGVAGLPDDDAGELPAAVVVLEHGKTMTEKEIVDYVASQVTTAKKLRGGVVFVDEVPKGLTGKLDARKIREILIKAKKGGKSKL
Chain of Streptavidin (Streptomyces avidinii) (P22629 whole entry, looked up): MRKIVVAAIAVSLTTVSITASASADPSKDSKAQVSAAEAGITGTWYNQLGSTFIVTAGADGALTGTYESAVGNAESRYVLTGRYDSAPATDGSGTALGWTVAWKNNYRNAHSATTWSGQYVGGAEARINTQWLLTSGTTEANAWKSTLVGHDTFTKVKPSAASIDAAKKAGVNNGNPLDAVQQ
Chain of Follistatin (Homo sapiens) (P19883 whole entry, looked up): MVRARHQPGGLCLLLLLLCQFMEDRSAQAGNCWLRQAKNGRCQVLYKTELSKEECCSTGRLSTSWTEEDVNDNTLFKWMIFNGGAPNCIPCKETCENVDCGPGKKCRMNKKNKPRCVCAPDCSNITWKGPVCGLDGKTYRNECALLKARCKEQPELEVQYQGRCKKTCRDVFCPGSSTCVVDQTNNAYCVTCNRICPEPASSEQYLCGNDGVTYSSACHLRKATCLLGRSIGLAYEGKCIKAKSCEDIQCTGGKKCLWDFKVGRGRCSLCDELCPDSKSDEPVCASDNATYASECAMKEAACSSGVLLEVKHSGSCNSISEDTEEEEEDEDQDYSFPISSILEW

With `COc1cc2c(cc1O)C=[N+](Cc1cccc(OC(F)(F)F)c1)CC2`, the composite z-score in assay [1] was -0.131; in [2] it was -0.566; in assay [3], 0.185; in assay [4], -0.636; in [5] it was 0.318; in [6], -0.0744. Also, the composite z-score in the assay with Lefty1 was -0.285; in assay [8], 1.01; in [10] it was -0.141; in [15] it was -0.535; in assay [16], -0.127; with Torsin-1A (Homo sapiens) [17], 0.955. Besides, the composite z-score in the assay with Torsin-1A (Homo sapiens) [18] is 0.284; in assay [19] it was -0.0245. The z-score was 2 in [7]; -0.847 (inactive) in [9]; -2.11 (inactive) in [11]; -0.28 (inactive) in assay [12]; -0.401 (inactive) in [13]; -0.583 (inactive) in assay [14].

Take `COc1ccc(CCNC(=O)[C@@H]2c3ccccc3C(=O)N(C3Cc4ccccc4C3)[C@H]2c2ccc(CO)cc2)cc1`: the composite z-score in [1] is 1.12; in [2] it was 0.655; in assay [3], 1.02; in assay [4] it was 0.92; in assay [5], 0.25; in assay [6] it was 0.0201. In addition, the composite z-score in the assay on Lefty1 was -0.0376; in assay [8], 0.645; in assay [10] it was -0.062; in assay [15], -0.217; in assay [16], -0.0448; with Torsin-1A (Homo sapiens) [17] it was 0.0114. The composite z-score in the assay with Torsin-1A (Homo sapiens) [18] is 0.067; in assay [19] it was 0.13. In addition, the z-score in [7] was 0.997; in assay [9] it was 0.672 (inactive); in assay [11], -0.221 (inactive); in assay [12], -0.17 (inactive); in [13], -0.0888 (inactive); in assay [14] it was -1.01 (inactive).

Take `CC(C)OC(=O)C=C1C[C@@H](c2ccccc2C(F)(F)F)O[C@@H](c2ccccc2C(F)(F)F)O1`: the composite z-score is 0.209 in assay [1]; 0.737 in assay [2]; 0.554 in assay [3]; 0.183 in [4]; -0.0154 in assay [5]; 0.179 in [6]. Moreover, the composite z-score in the assay on Lefty1 was 0.109; in assay [8], 0.127; in assay [10] it was 0.0503; in assay [15], 0.215; in assay [16], -0.176; with Torsin-1A (Homo sapiens) [17] it was 0.217. Moreover, the composite z-score in the assay with Torsin-1A (Homo sapiens) [18] is 0.202; in [19], 0.245. Further, the z-score in assay [7] was 1.81; in [9], 0.464 (inactive); in assay [11] it was -4.32 (inactive); in assay [12], -0.0124 (inactive); in [13] it was 0.0798 (inactive); in assay [14], 1.22 (inactive).

Turning to `C=CCNC(=O)[C@@H]1[C@H]2C(=O)O[C@H](c3ccccc3)[C@H](c3ccccc3)N2[C@H](c2ccccc2OCCO)[C@@]12C(=O)N(C(=O)OCCOC)c1ccc(C#CCNC(N)=O)cc12`, the composite z-score in assay [1] stood at 1.56; in [2], 1.14; in [3], 0.322; in assay [4], 0.887; in [5] it was 0.864; in assay [6] it was 0.658. Besides, the composite z-score in the assay with Lefty1 worked out at 0.857; in assay [8], 0.916; in [10] it was 0.0308; in assay [15], 0.225; in [16], 0.115; in the assay with Torsin-1A (Homo sapiens) [17], 0.186. For the same compound, the composite z-score with Torsin-1A (Homo sapiens) [18] amounted to 0.697; in assay [19], 1.53. In addition, the z-score in [7] is -0.206; in assay [9], -0.63 (inactive); in assay [11], -0.952 (inactive); in [12], -0.441 (inactive); in assay [13], -0.199 (inactive); in [14] it was 0.447 (inactive).

As for `CN(C)CCCNC(=O)[C@@]1(c2ccc([N+](=O)[O-])cc2)CC(=O)N(C2CCCCC2)[C@@H]1c1ccc(CO)cc1`, the composite z-score in [1] is -0.0406; in [2], 0.108; in assay [3], -0.221; in [4], 0.874; in assay [5] it was 0.928; in [6], -0.209. Besides, the composite z-score in the assay with Lefty1 was 0.401; in assay [8], -0.0351; in assay [10], -0.217; in [15] it was 0.494; in assay [16] it was 0.0342; with Torsin-1A (Homo sapiens) [17] it was -0.485. For the same compound, the composite z-score in the assay with Torsin-1A (Homo sapiens) [18] was -0.161; in assay [19], 0.371. Also, the z-score in assay [7] was 1.22; in assay [9], -0.0244 (inactive); in assay [11], -0.406 (inactive); in assay [12], 0.382 (inactive); in assay [13], 0.234 (inactive); in assay [14], -0.342 (inactive).
